# Experimental data published in ChEMBL document CHEMBL3988442, “University of Dundee, Small-Polar-MMV Screening Library” (2021).
# Hit rate of the full screen: of about 69,000 compounds, about 50 (0.07%) showed an effect of 50% or more. The sample holds strong results, similar compounds and a random draw of the others, so the mix is not that of the screen.
# Biological target: Lysine--tRNA ligase (Plasmodium falciparum (isolate 3D7)) (UniProt Q8IDJ8)
# Test: Pf-KRS-1 (Lysyl-RNA Synthetase-1, KRS-1, cytosolic KRS) from Plasmodium falciparum. Inhibitor assay, 384 well plate, luminescence read.
# Assay type: functional
# Parameters: scale not given: in the data most compounds retested in dose-response had high values
# Details: 30 µM
# Chain of Lysine--tRNA ligase (Plasmodium falciparum (isolate 3D7)) (Q8IDJ8 1-583): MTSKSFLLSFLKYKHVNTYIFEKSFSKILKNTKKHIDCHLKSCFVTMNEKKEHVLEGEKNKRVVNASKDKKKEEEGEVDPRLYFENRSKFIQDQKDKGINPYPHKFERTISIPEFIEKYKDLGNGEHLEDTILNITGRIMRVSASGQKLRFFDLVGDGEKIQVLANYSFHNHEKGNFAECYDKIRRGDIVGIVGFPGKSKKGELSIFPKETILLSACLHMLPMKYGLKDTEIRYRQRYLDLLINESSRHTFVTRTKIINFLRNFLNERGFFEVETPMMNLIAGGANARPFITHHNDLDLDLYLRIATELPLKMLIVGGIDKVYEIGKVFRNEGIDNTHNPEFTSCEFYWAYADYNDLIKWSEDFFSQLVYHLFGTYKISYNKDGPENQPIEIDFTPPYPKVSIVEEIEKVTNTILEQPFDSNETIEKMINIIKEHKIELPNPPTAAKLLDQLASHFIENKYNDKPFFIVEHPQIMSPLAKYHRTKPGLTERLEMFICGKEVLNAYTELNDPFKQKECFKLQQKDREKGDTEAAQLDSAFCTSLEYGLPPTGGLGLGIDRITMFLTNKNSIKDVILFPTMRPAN
row,SMILES,Percent Effect [%]
1,COc1ccc(CN2C[C@@H]3COC[C@@H](CC(=O)N4CCCC4)[C@@H]3C2)cc1,4.49
2,O=C(NC1CCCC1)[C@H]1CC[C@@H]2[C@@H](CCN2c2ncc(F)cn2)O1,-0.28
3,CC(NC(=O)C1=NN(C)C(=O)CC1)c1ccc(Cl)cc1 (stereo unspecified),6.56
4,COCCN(C(=O)c1cnccn1)c1nc2c(s1)CCc1c-2cnn1C,8.73
5,CCOc1cccc(C2CC(=O)NCc3nc(N4CCCC4)sc32)c1 (stereo unspecified),1.45
6,O=C(c1cccnc1)N1C[C@H]2CN(Cc3cccc(F)c3)C(=O)[C@H]2C1,7.87
7,O=c1[nH]c2c(c(=O)n1C1CCCCC1)CCC2Nc1ccccc1Cl (stereo unspecified),61.5
8,COCc1nc2cc(NCc3scnc3C)ccc2o1,13.6
9,O=c1[nH]c2c(c(=O)n1C1CCCCC1)CCC2NCc1ccccc1 (stereo unspecified),11.2
10,CC(C)Oc1ccccc1C1CC(=O)Nc2nc(N3CCOCC3)sc21 (stereo unspecified),82.6
11,COc1ccc(OC)c(C2CC(=O)Nc3nc(N4CCOCC4)sc32)c1 (stereo unspecified),84.5
12,Cn1nc2c(cc1=O)CN(Cc1nc(C3CC3)no1)CC2,8.16
13,CCOCC1CN(Cc2ccc(OC)cc2)Cc2nn(CC3CC3)cc21 (stereo unspecified),60.3
14,COCCN(C(=O)c1ccccn1)c1nc2c(s1)CCc1c-2cnn1C,52.4
15,CCCn1cc(NC(=O)c2ccncc2)ccc1=O,36.1
16,CCCN(C(=O)c1ccccn1)c1nc2c(s1)CCc1c-2cnn1C,50.4
17,c1cnc(N2CC[C@@H]3CN(Cc4ccncc4)CCO[C@@H]3C2)nc1,4.97
18,CNC(=O)N1CC[C@H]2N(C)CC[C@@]2(C(=O)N2CCOCC2)CC1,5.59
19,CNc1nc2c(s1)C(c1cccc(F)c1F)CC(=O)N2 (stereo unspecified),50.5
20,CCO[C@@H]1CC[C@H]2[C@H]1OCCN2Cc1ccoc1,2.1
21,O=C([C@H]1CN(Cc2cccnc2)C[C@H]2OCC[C@@H]12)N1CCCO1,2.79
22,CC(CCc1ccccc1)NC(=O)Nc1cnn(CC(N)=O)c1 (stereo unspecified),2.54

row,SMILES,Percent Effect [%]
1,CO[C@H]1CCN(C2CCC2)[C@@H]2CN(Cc3ccncc3)C[C@H]12,3
2,COCC(=O)N1CCN(S(=O)(=O)c2ccccc2)[C@H]2CS(=O)(=O)C[C@H]21,2.66
3,CC(NC(=O)C1=NN(C)C(=O)CC1)c1ccc(Cl)cc1Cl (stereo unspecified),57.8
4,Cc1ccc(-c2ccc(C3CNCCO3)nc2)cc1 (stereo unspecified),5.24
5,CCOCC1CN(Cc2ccc(OC)cc2)Cc2nn(C)cc21 (stereo unspecified),-4.8
6,COc1cccc(C2SCC(=O)Nc3n[nH]cc32)c1OC(C)C (stereo unspecified),1.84
7,Fc1cccc(CCN(c2ccc3nnnn3n2)C2CC2)c1,5.52
8,CN1C(=O)CO[C@H]2CCN(C(=O)Cc3ccc4c(c3)CCCC4)CC[C@@H]21,0.27
9,Cc1cc(Br)c(O)c(-c2nc(N3CCOCC3)sc2C)c1,2.13
10,CCn1ncnc1C1CC(=O)NCc2nc(N3CCOCC3)sc21 (stereo unspecified),0.366
11,Cn1nc2c(cc1=O)CN(Cc1nc(-c3cccnc3)no1)CC2,-1.07
12,CN1C[C@H]2CNC[C@@]2(C(=O)N2CCN(c3ncccc3C#N)CC2)C1,4.21
13,COC(=O)c1ccc2ccn(CC3COCCO3)c(=O)c2c1 (stereo unspecified),26.4
14,O=C(Nc1ccccc1)[C@H]1C[C@@H]2CN(S(=O)(=O)c3ccccc3)C[C@H]1O2,1.2
15,CN1CCC(N2Cc3nc(N)ncc3C2=O)CC1,2.22
16,Cc1noc(C)c1CN1CC[C@H]2[C@@H]1CCC(=O)N2CC1CCOCC1,3.41
17,Cn1ccnc1NC[C@@H]1CCC[C@@H]2CN(CC3CC3)C[C@@H]21,9.69
18,Cn1cc(NC(=O)N2CCC(CN3CCCC3)CC2)ccc1=O,0.985
19,COCCN1C(=O)CO[C@H]2CN(Cc3ccccc3Cl)C[C@@H]21,3.69
20,CC(C)C1CCCN1C(=O)Nc1ccc(=O)n(C)c1 (stereo unspecified),81
21,O=S1(=O)C[C@@H]2[C@H](C1)N(Cc1ccoc1)CCN2Cc1ccncc1,8.97
22,O=C(c1cnc2[nH]c(=O)[nH]c(=O)c2c1)N1CCCC1C1CCCCC1 (stereo unspecified),2.68

row,SMILES,Percent Effect [%]
1,CCCN(CCc1cccc(F)c1)c1ccc2nnnn2n1,10.9
2,COC[C@@]12CCO[C@@H]1CCN(Cc1ccccc1OC)C2,6.78
3,COCC(=O)N1C[C@@H](OCc2ccncc2)[C@@H]2OCCC[C@@H]21,0.763
4,Cc1cc(CN2C[C@@H]3CN(Cc4ccsc4)CCO[C@@H]3C2)no1,3.95
5,Cc1cccc(S(=O)(=O)N2CC[C@H]3[C@H]2CCN3c2ncccn2)c1,1.51
6,CC(=O)N1CCO[C@@H]2CN(S(=O)(=O)C3CC3)CC[C@@H]2C1,2.76
7,CNc1nc2c(s1)C(c1cc(Cl)ccc1F)CC(=O)N2 (stereo unspecified),44.9
8,CN(C)C(=O)[C@@H]1C[C@@H]2CCN(C3CCOCC3)C[C@H]2O1,1.18
9,Cn1cccc1C(=O)N1C[C@H](OCC2CCOCC2)[C@H]2COC[C@H]21,3.49
10,Cn1cc(NC(=O)N2CCCC2c2cccnc2)ccc1=O (stereo unspecified),4.14
11,CNc1nc2c(s1)C(c1ccccc1Cl)CC(=O)N2 (stereo unspecified),84.5
12,O=C(NC1CC(F)(F)C1)[C@]12COC[C@H]1CN(Cc1ccsc1)C2,3.2
13,Fc1ccccc1CN1C[C@@H]2OCCN(c3ncccn3)[C@@H]2C1,-1.46
14,c1cnnc(N[C@@H]2CC[C@@H]3CN(Cc4c[nH]c5ccccc45)C[C@@H]32)c1,0.669
15,COc1cccc(-c2n[nH]c3c2CN(C(=O)c2cccc(=O)[nH]2)CC3)c1,55.1
16,CCCN(C(=O)c1ccncc1)c1nc2c(s1)CCc1c-2cnn1C,16.2
17,O=C(c1ccncc1)N1C[C@@H]2CC[C@H](C1)N(C(=O)C1CCCC1)C2,-0.475
18,COCCN1C[C@H]2CN(Cc3cccc(OC)c3)CCN2C1=O,8.64
19,Cn1ncc2c1NC(=O)CC2c1ccc(Cl)cc1Cl (stereo unspecified),9.51
20,CCOCC(=O)N1CC[C@@H]2O[C@@H](C)C[C@H]2C1,2.15
21,CCCN(C(=O)c1cnccn1)c1nc2c(s1)CCc1c-2cnn1C,10.8
22,Cc1ccc(S(=O)(=O)N2C[C@@H]3C[C@@H](NC(=O)C(C)(C)C)[C@@H]3C2)cc1,6.48
